Inconclusive results are not listed. The source made the active and inactive calls. Calls follow the shape of the full dose curve.
Key:
[1] = biological target: Acetylcholinesterase (Homo sapiens) (UniProt P22303); assay: Acetylcholinesterase (AChE) small molecule antagonists: colormetric cell-based qHTS assay (AID 1347395); also: nearly all actives have a fitted effect of over 30% in size
How it was run: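 Homogeneous whole-cell format. SH-SY5Y cells seeded overnight, dosed with compound (30 min, 37 C, 5% CO2), then given DTNB/acetylthiocholine cocktail for 90 min at 37 C; colorimetric signal.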

[2] = biological target: Acetylcholinesterase (Homo sapiens) (UniProt P22303); assay: Acetylcholinesterase (AChE) small molecule antagonists: enzyme-based qHTS assay (AID 1347397); conditions: Potency: AChE enzyme activity inhibition; outcome: AChE enzyme activity inhibition; also: nearly all actives have a fitted effect of over 55% in size
How it was run: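 Tox21 library chemicals are tested in qHTS format against recombinant human AChE. The enzyme, dispensed at 50 mU/mL, sits with compound for 30 min at room temperature. A DTNB–acetylthiocholine cocktail follows, and colour is read after 10 min.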

[3] = biological target: Acetylcholinesterase (Homo sapiens) (UniProt P22303); assay: Acetylcholinesterase (AChE) small molecule antagonists: fluorescence cell-based qHTS assay (AID 1347398); conditions: Potency: AChE activity; outcome: AChE activity; also: nearly all actives have a fitted effect of over 50% in size
How it was run: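 Cellular AChE inhibition: SH-SY5Y cells treated with test chemical for 30 min at 37 C, then acetylthiocholine hydrolysis followed over 40 min at room temperature via thiocholine-reactive Thiolite Green fluorescence (490/520 nm).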

[4] = biological target: Acetylcholinesterase (Homo sapiens) (UniProt P22303); assay: Acetylcholinesterase (AChE) small molecule antagonists: enzyme-based qHTS assay with human liver microsomes (AID 1347399); conditions: Potency: qHTS inhibition; outcome: qHTS inhibition; also: nearly all actives have a fitted effect of over 60% in size
How it was run: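 Recombinant human AChE (50 mU/mL in the enzyme mix) and human liver microsomes (0.25 mg/mL final) were preincubated with compound and NADPH (0.25 mg/mL final) for 30 min at 37 C. Acetylthiocholine/DTNB was then added; thiocholine was read colorimetrically after 10 min at room temperature.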
% is scaled to controls: 0 for no effect and ±100 for the full control effect.

Chain of Acetylcholinesterase (Homo sapiens) (P22303 whole entry, looked up): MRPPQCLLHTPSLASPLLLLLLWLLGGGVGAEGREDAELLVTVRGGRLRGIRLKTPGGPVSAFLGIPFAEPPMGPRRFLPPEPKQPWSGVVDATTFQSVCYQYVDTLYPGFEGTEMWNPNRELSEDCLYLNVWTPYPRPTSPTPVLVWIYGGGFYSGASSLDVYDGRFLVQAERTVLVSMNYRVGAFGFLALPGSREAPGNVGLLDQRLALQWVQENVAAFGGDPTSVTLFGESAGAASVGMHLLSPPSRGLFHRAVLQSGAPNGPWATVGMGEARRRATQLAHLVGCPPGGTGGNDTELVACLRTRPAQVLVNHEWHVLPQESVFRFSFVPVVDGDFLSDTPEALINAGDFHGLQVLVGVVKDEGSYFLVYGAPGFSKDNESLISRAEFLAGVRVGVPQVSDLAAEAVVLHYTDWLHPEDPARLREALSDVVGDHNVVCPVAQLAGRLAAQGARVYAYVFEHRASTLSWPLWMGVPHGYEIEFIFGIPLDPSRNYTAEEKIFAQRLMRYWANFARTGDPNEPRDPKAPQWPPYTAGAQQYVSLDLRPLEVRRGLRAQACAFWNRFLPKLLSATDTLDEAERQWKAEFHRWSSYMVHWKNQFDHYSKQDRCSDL

Cc1cc(CC(=O)O)c(C)n1-c1ccc(Cl)cc1
inactive: Potency [1] | Potency [2] | Potency [3] | Potency [4]

CCOc1ccc2c(c1)C(C)CC(C)(C)N2 (configuration not stated)
inactive: Potency [1] | Potency [2] | Potency [3] | Potency [4]

CCN(CC)CCc1nc(-c2ccccc2)no1
inactive: Potency [1] | Potency [2] | Potency [3] | Potency [4]

Nc1nc(CC(=O)O)cs1
inactive: Potency [1] | Potency [2] | Potency [3] | Potency [4]

O=C(O)c1c2ccccc2cc2ccccc12
inactive: Potency [1] | Potency [2] | Potency [3] | Potency [4]

CC1=C(/C=C/C(C)=C/C=C/C(C)=C\C=O)C(C)(C)CCC1
inactive: Potency [1] | Potency [2] | Potency [3] | Potency [4]

CC[N+]1(CC)CCC(=C(c2ccccc2)c2ccccc2)C1C (configuration not stated)
inactive: Potency [1] | Potency [2] | Potency [3] | Potency [4]

COC(=O)c1ccc(OC)cc1
inactive: Potency [1] | Potency [2] | Potency [3] | Potency [4]

CCCCCCOC(=O)CC
inactive: Potency [1] | Potency [2] | Potency [3] | Potency [4]

C[N+](C)(CCOc1ccccc1)Cc1cccs1
inactive: Potency [1] | Potency [2] | Potency [3] | Potency [4]

OCC(F)(F)F
inactive: Potency [1] | Potency [2] | Potency [3] | Potency [4]

CC(=O)Nc1cccc(C)c1
inactive: Potency [1] | Potency [2] | Potency [3] | Potency [4]

CCCCCc1ccc(Cl)cc1
inactive: Potency [1] | Potency [2] | Potency [3] | Potency [4]

CC(O)C1CCCCC1 (configuration not stated)
inactive: Potency [1] | Potency [2] | Potency [3] | Potency [4]

CCCCOCCCC
inactive: Potency [1] | Potency [2] | Potency [3] | Potency [4]

Cc1occc1C(=O)Nc1ccc(C(=O)N2CCC(F)(F)/C(=C\C(=O)N3CCC(N4CCCCC4)CC3)c3ccccc32)cc1
inactive: Potency [1] | Potency [2] | Potency [3] | Potency [4]

CCc1c(Br)c(Br)c(Br)c(Br)c1Br
inactive: Potency [1] | Potency [2] | Potency [3] | Potency [4]

CCOC(=O)Nc1ccc2c(c1)N(C(=O)CCN1CCOCC1)c1ccccc1S2
inactive: Potency [1] | Potency [2] | Potency [3] | Potency [4]

Clc1ccnc(Cl)n1
inactive: Potency [1] | Potency [2] | Potency [3] | Potency [4]

O=C(O)c1cccnc1C(=O)O
inactive: Potency [1] | Potency [2] | Potency [3] | Potency [4]

NCC1CCCC(CN)C1 (configuration not stated)
inactive: Potency [1] | Potency [2] | Potency [3] | Potency [4]

CCCCC(CC)CNCC(CC)CCCC (configuration not stated)
inactive: Potency [1] | Potency [2] | Potency [3] | Potency [4]

CC(=O)OCC1=C(C(=O)O)N2C(=O)[C@@H](NC(=O)Cc3cccs3)[C@H]2SC1
inactive: Potency [1] | Potency [2] | Potency [3] | Potency [4]

CCCCOC(=O)CCCCC(=O)OCCCC
inactive: Potency [1] | Potency [2] | Potency [3] | Potency [4]

C=CC(=O)[O-].C=CC(=O)[O-].[Zn+2]
inactive: Potency [1] | Potency [2] | Potency [3] | Potency [4]

O=C(O)[C@H](O)c1ccccc1
inactive: Potency [1] | Potency [2] | Potency [3] | Potency [4]

C[C@@H](O)[C@H]1C(=O)N2C(C(=O)O)=C([C@H]3CCCO3)S[C@H]12
inactive: Potency [1] | Potency [2] | Potency [3] | Potency [4]

CC(C)NC(=O)c1ccc(C=O)cc1
inactive: Potency [1] | Potency [2] | Potency [3] | Potency [4]

COc1ccc(OC)c(OC)c1
inactive: Potency [1] | Potency [2] | Potency [3] | Potency [4]

CN(C)CCN1CCN(c2cccc(Cl)c2)C1=O
inactive: Potency [1] | Potency [2] | Potency [3] | Potency [4]

Cc1c(Cl)cccc1Nc1ccccc1C(=O)O
inactive: Potency [1] | Potency [2] | Potency [3] | Potency [4]

FC(F)(F)C(F)(F)C(F)(F)C(F)(F)C(F)(F)C(F)(F)C(F)(F)C(F)(F)Br
inactive: Potency [1] | Potency [2] | Potency [3] | Potency [4]

CC(=O)Nc1ncc([N+](=O)[O-])s1
inactive: Potency [1] | Potency [2] | Potency [3] | Potency [4]

BrCCCCCBr
inactive: Potency [1] | Potency [2] | Potency [3] | Potency [4]

CC(C)=CCC/C(C)=C/COC=O
inactive: Potency [1] | Potency [2] | Potency [3] | Potency [4]

CCN1CCOCC1
inactive: Potency [1] | Potency [2] | Potency [3] | Potency [4]

C[C@@H](O)[C@H](N)C(=O)O
inactive: activity, negative = inhibition [1] 2.29% [at 23.6 µM] | activity change, negative = inhibition [2] 0.985% [at 23.6 µM] | activity change, negative = inhibition [3] 4.69% [at 23.8 µM] | activity change, negative = inhibition [4] -2.85% [at 23.6 µM]

Nc1cc(C(=O)O)c(O)c(S(=O)(=O)O)c1
inactive: Potency [1] | Potency [2] | Potency [3] | Potency [4]

C[Si](Cl)(c1ccccc1)c1ccccc1
inactive: Potency [1] | Potency [2] | Potency [3] | Potency [4]

CCCCCCC1CCC(=O)O1 (configuration not stated)
inactive: Potency [1] | Potency [2] | Potency [3] | Potency [4]

CCCCC(=O)O[C@]1(C(=O)CO)[C@H](C)C[C@H]2[C@@H]3CCC4=CC(=O)C=C[C@]4(C)[C@@]3(F)[C@@H](O)C[C@@]21C
inactive: Potency [1] | Potency [2] | Potency [3] | Potency [4]

CCCCN
inactive: Potency [1] | Potency [2] | Potency [3] | Potency [4]

C1CCCCCCCCCCC1
inactive: activity, negative = inhibition [1] -0.403% [at 23.6 µM] | activity change, negative = inhibition [2] 0.515% [at 23.6 µM] | activity change, negative = inhibition [3] 7.82% [at 23.8 µM] | activity change, negative = inhibition [4] -0.0559% [at 23.6 µM]
